Assay outcomes deposited in PubChem BioAssay by National Center for Advancing Translational Sciences (NCATS).
An excerpt weighted towards active compounds, which were near 2% of everything screened.
Rango release inh = inhibition of RanGTP-driven Rango-importin beta dissociation | AID 540253 | Biochemical FRET Rango-importin beta, RanGTP-induced dissociation | Potency, µM (highest dose often 46.1 µM), inactives show at the top dose activity change, negative = inhibition | O95149+P62826 | actives 0.071% (n = 340,000); calls by dose curve; further: % of control where 0% means no effect; nearly all actives have a fitted effect of over 45% in size
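Compounds sat 5 min at room temperature with 0.1 uM Rango biosensor plus 0.25 uM importin beta, then FRET pre-read. RanGTP-RCC1 (0.6 uM Ran, 2mM GTP, 0.2 uM RCC1) added for 45 min, and the CFP/YFP post-read measured blocked complex dissociation.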
TDP43 rescue = inhibitors of TDP-43 toxicity in yeast. Potency, µM (highest dose often 46.1 µM), for the others: at the highest dose growth rescue (activation), hits mostly activators. actives 1.8% (n = 410,000). TDP-43 expressing yeast growth rescue, BacTiter-Glo, 24 h. AID 652104; further: % of control where 0% means no effect; nearly all actives have a fitted effect of over 50% in size
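Luminescence from BacTiter-Glo reports growth of TDP-43-expressing yeast after 24 hr at 30 deg C with compound. Cells were raffinose-pregrown to mid-log, then seeded in galactose medium at OD600=0.02.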
Abeta yeast res = A-beta toxicity reversal in yeast | actives 0.063% (n = 410,000) | Potency, µM (titrated, usually from 46.1 µM), usual class: activators | yeast expressing A-beta42, growth rescue, OD600, 48 h; response scale: 0% DMSO, 100% iron-clioquinol control; further: nearly all actives have a fitted effect of over 55% in size
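Growth rescue measured by 600 nm absorbance after 48 h yeast culture at 30 C with compound. Values normalized between DMSO and an equimolar ferric chloride plus clioquinol control.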
aSyn yeast inh = rescues yeast growth from alpha-synuclein toxicity. actives 0.14% (n = 370,000). Yeast expressing alpha-synuclein, growth rescue, BacTiter-Glo, 24 h. AID 652106. Potency, µM (titrated, usually from 46.1 µM), for inactives: top-dose growth rescue (activation), most hits filed as activators; further: % of control where 0% means no effect; nearly all actives have a fitted effect of over 65% in size
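Screening used galactose-induced yeast with toxic alpha-synuclein levels, exposed to compound for 24 hr at 30 deg C. Cell growth, read with BacTiter-Glo luminescence, gave the measured signal.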
S-ASM inh = inhibitors of human secretory acid sphingomyelinase; actives 0.006% (n = 340,000); AID 504937; placental ASM, HMU-PC fluorogenic substrate, 60 min; P17405; Potency, µM (top dose mostly 57.5 µM), without a hit: at the highest dose activity change, negative = inhibition, actives largely listed as inhibitors
Target sequence (P17405 47-631 limits assumed): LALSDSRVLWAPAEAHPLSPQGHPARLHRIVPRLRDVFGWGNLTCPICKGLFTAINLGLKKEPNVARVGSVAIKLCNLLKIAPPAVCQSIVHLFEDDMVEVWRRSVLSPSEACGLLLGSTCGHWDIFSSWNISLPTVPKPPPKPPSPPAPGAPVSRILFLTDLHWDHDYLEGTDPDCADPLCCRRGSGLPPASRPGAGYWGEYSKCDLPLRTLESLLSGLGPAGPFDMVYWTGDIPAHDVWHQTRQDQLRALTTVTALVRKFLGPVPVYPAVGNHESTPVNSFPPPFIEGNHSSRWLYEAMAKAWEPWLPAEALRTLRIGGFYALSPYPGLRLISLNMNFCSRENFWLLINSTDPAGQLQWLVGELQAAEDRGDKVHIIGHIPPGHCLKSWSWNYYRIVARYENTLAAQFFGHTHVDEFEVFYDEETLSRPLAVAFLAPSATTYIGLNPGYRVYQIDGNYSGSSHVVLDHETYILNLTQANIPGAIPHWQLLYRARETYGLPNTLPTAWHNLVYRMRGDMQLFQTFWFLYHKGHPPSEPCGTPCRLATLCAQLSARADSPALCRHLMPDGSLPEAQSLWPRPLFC
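Steps: dispense placental human ASM, pin compound, wait 10 min at room temperature, add HMU-PC0 substrate at 9 uM final, incubate 60 min at 37 °C, add stop solution raising pH to 10, read fluorescence.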
Rango complex inh = inhibitors of Rango-importin beta complex formation; Potency, µM (doses to about 92.2 µM), for the others: at the top dose inhibition of complex formation; Q14974; Rango CFP/YFP FRET sensor + importin beta, 45 min; actives 0.031% (n = 340,000); AID 540263; calls by dose curve;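 further: 0% = DMSO wells and 100% = buffer wells lacking importin beta; nearly all actives have a fitted effect of over 15% in size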
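FRET biosensor (snurportin 1 IBB flanked by EYFP and cerulean), 50 nM, with compound 5 min, then 0.125 microM importin beta in PBS, 1 mM DTT, 0.02% Tween-20, 0.1% BSA. CFP/YFP ratio read after 45 min at room temperature; pre-read flags interference.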
* hit, by the source's call; i = inactive; ? = inconclusive; . = no result given; ! = a repeat was not active; [ ] = dose if it differs, or a comment. Unless noted, the call rests on the fitted dose curve; in most records, active means well fitted curve in the direction sought with a large enough effect; inconclusive means small, poorly fitted or top-dose-only effect, or another doubt; inactive means no such curve, though single readings can be large; an effect the other way counts as inactive or inconclusive. Potency means the concentration at half of the fitted maximal effect.

SMILES	Rango release inh	TDP43 rescue	Abeta yeast res	aSyn yeast inh	S-ASM inh	Rango complex inh
Nc1cc(N2CCCC2)ccc1[N+](=O)[O-]	-10%	23%	i	2%	-7%	1%
CC1CCN(C(=O)CSc2c3c(nc4cc(Cl)ccc24)CCCC3)CC1	.	?	i	.	.	.
CCOCCCN1C(=O)CN(C2CCCCCC2)C(=O)C1c1ccc(OCC)c(OC)c1 (stereo not given)	.	4%	i	.	.	.
O=c1ccc(-c2ccccc2)nn1Cc1ccc(F)cc1Cl	0%	32µM*!	i	20%	-9%	4%
CC(=O)n1c(-c2ccccc2)c(-c2ccccc2)n(C)c1=O	0%	13µM*	i	-7%	-4%	3%
O=C(c1ccco1)N(Cc1ccc([N+](=O)[O-])cc1)c1ccc(Br)cc1	6%	32µM*	i	1%	-9%	-1%
COC(=O)c1cc(C(=O)c2ccc(Cl)cc2Cl)cn1C	0%	11µM*	i	-5%	0%	5%
O=C(Nc1ccc(Cl)cc1)N1CCC(c2nc(-c3ccccc3Cl)no2)CC1	-8%	18µM*	i	14%	-20%	1%
Cc1cccc(NS(=O)(=O)c2cc(C(=O)N3CCc4ccccc4C3)ccc2Cl)c1C	11%	-14%	i	10µM*	-14%	-1%
CSCC(=O)Nc1nc(-c2ccc3c(c2)OCCO3)cs1	7%	?	i	-11%	1%	3%
CCSC1=NCCN1C(=O)Cc1ccc(-c2ccccc2)cc1	3%	14µM*	i	5%	-2%	-3%
O=C(C[n+]1cccc(Br)c1)c1ccccc1	6%	5%	i	2%	0%	-2%
COc1ccc(C2Nc3ccc(NC(=O)CO)cc3C(=O)N2Cc2cccc(Cl)c2)cc1COc1ccc(NC(C)=O)cc1 (stereo not given)	.	.	.	0%	.	.
Oc1ccc(Br)cc1-c1cc(-c2ccco2)[nH]n1	-13%	13µM*	i	-22%	-8%	1%
CN(C)c1ccc(/C=C/c2nc3ccccc3s2)cc1Cl	.	.	.	16%	.	.
CCc1ccc(NC(=O)CCn2nc(-c3ccccc3OC)c3c(C)cc(C)nc32)cc1	.	?	i	22%	.	.
CC(/C=C/c1ccccc1)=N\NC(N)=S	-6%	13µM*	i	0%	1%	0%
CCOc1ccc(N2C(=O)CC(N(C)Cc3ccccc3)C2=O)cc1 (stereo not given)	2%	18µM*	i	7%	7%	?
COc1cc2c(-c3ccc(C)cc3)nc3c(c(C)nn3-c3ccccc3)c2cc1OC	.	19%	i	.	.	.
CCSc1nc(N2CCOCC2)c2c(c1C#N)CC(C)(C)N(C)C2	?	9%	i	-1%	1%	?
COc1ccccc1CC(=O)N1CCN(c2ccccc2)CC1	19%	10%	i	1%	-2%	0%
COc1ccc(-c2csc(Nc3cc(C)ccn3)n2)cc1OC	-3%	14µM*	i	-25%	-6%	1%
Cc1ccc(NC(=O)COC(=O)C2CCN(c3ccc(C(F)(F)F)cn3)CC2)cc1	-19%	25µM*	?	2%	-15%	1%
Cc1ccc(NC(=O)C2COc3ccccc3O2)c(C)c1 (stereo not given)	0%	11µM*	i	2%	50%	-5%
COc1cc2c(cc1OC)C(COc1ccc(F)cc1)N(C(=O)c1cccc(F)c1)CC2 (stereo not given)	.	35µM*	i	9%	.	.
SMILES	Rango release inh	TDP43 rescue	Abeta yeast res	aSyn yeast inh	S-ASM inh	Rango complex inh
O=C(NC(=S)NCc1ccc(F)cc1)c1ccccc1	2%	22µM*	i	-5%	-7%	-1%
COCCN(CC(=O)NC1CCCCC1)C(=O)/C=C/C(=O)c1ccc(OC)cc1O	12%	14µM*	i	11%	1%	3%
O=C(NC1CCCCC1)NC1CCN(C(=S)NCc2ccco2)CC1	-1%	-9%	i	-3%	4%	1%
Brc1cccc(-c2nc3ccc(Br)cn3c2Cc2ccccc2)c1	.	28µM*	i	-8%	.	.
COc1ccc(C(=O)Nc2ccc(N3CCOCC3)cc2)cc1OC	-1%	-18%	i	-26%	-2%	0%
NC(=S)Cc1nc(-c2ccc(Cl)cc2)cs1	-9%	?	6.3µM*	-27%	-1%	0%
COC(=O)[C@]12CCCCC=C1N(Cc1ccc(Cl)cc1Cl)C(=O)[C@H](CC(=O)N1CCCCC1)C2	.	?	i	11%	.	.
CC(C)N(C(=O)[C@H]1CC(CC(=O)NCC23CC4CC(CC(C4)C2)C3)C(=O)N2CCc3c([nH]c4ccccc34)[C@]12C)C(C)C (stereo not given in full)	12%	22µM*	i	?	-13%	3%
Cc1nc(S(=O)(=O)N2CCOCC2)c(C#N)c(C)c1Cl	2%	13µM*	i	4%	-2%	0%
CC(C)(C)c1ccc(C(=O)NC2(C(F)(F)F)C(=O)Nc3c2c(=O)[nH]c(=O)n3-c2ccccc2)cc1 (stereo not given)	.	16%	i	.	.	.
N/C(=N\OC(=O)CC1CCCCC1)c1ccc(Br)cc1	9%	7.9µM*	i	-19%	0%	1%
COc1ccc(-n2nc3c(N4CCCC(C(=O)NCCc5ccc(C)cc5)C4)nnc(C)c3c2C)cc1 (stereo not given)	.	12%	i	.	.	.
CCOC(=O)N1CCC(N2Cc3cccc(C(=O)Nc4ccc(CC)cc4)c3C2=O)CC1	0%	25µM*	i	14%	-24%	0%
O=C(c1ccco1)N1CCN(c2nc3c(Cl)cccc3s2)CC1	.	?	i	.	.	.
CC(C)(C)NC(=O)C(c1ccc(C#N)cc1)n1c(=O)c(-c2cc3ccccc3[nH]2)nc2ccccc21 (stereo not given)	.	26%	?	13µM*	.	.
COc1cc([N+](=O)[O-])cc(/C=N/NC(=O)C(C)Nc2ccccc2C)c1O (stereo not given)	-4%	20µM*	i	2%	-11%	-3%
COc1cccc(NC(=O)Cn2c(=O)n(Cc3ccco3)c(=O)c3cc(OC)c(OC)cc32)c1	.	8%	i	.	.	.
Cc1ccc(NC(=O)C2COc3ccccc3O2)cc1 (stereo not given)	10%	5%	i	-3%	0%	-1%
O=[N+]([O-])c1ccc(SNc2ccccc2)c([N+](=O)[O-])c1	4%	?	i	0%	-26%	1%
O=C(Cn1c(-c2cccs2)cc2cc(Cl)ccc21)NCc1ccccc1	.	3%	i	.	.	.
Cc1ccc(C)c(NC(=S)NNc2ccc(F)cc2F)c1	7%	13µM*	?	-3%	1%	0%
